The panel holds about 83,000 compounds, 20% with a hit somewhere; the sample as a whole holds those more often.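 A percent growth of 40 corresponds to 60% growth inhibition; 0 means no net growth; -100 means all cells died. Active threshold: below 10.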 Active and inactive are the calls of the source.
Columns and labels:
Assay in all cases: NCI-60 one-dose screen, 48 h (100 = growth as untreated, 0 = no growth, -100 = all killed)
Conditions in all cases: 10 µM unless noted
[1] = tested on: NCI-H23 lung
[2] = tested on: NCI-H226 lung
[3] = tested on: NCI-H322M lung
[4] = tested on: HOP-62 NSCLC
[5] = tested on: NCI-H460 lung
[6] = tested on: HOP-92 NSCLC
[7] = tested on: NCI-H522 lung
[8] = tested on: A549/ATCC NSCLC
[9] = tested on: 786-0 renal
[10] = tested on: COLO 205 colon
[11] = tested on: DU-145 prostate
[12] = tested on: K-562 leukemia
[13] = tested on: MALME-3M melanoma
[14] = tested on: MDA-MB-231 breast
[15] = tested on: RXF 393 renal
[16] = tested on: SF-268 CNS
[17] = tested on: SF-295 CNS
[18] = tested on: SF-539 CNS
[19] = tested on: M14 melanoma

Measured: growth

Cc1cc(C(=O)O)c(N)c(C)n1
inactive: [1] 100% | [2] 118% | [3] 106% | [4] 106% | [5] 108% | [6] 93.2% | [7] 107% | [8] 108% | [9] 104% | [10] 119% | [11] 110% | [12] 104% | [13] 109% | [14] 106% | [15] 121% | [16] 104% | [17] 111% | [18] 102% | [19] 102%

Cc1cnc(NC(=O)C(Cc2ccccc2)NC(=O)c2ccccc2)s1 (centres undefined)
inactive: [1] 86% | [2] 70.2% | [3] 105% | [4] 84.1% | [5] 74.3% | [6] 19.1% | [7] 63.9% | [8] 90.7% | [9] 96.9% | [10] 91.9% | [11] 85.5% | [12] 29.7% | [13] 54% | [14] 77.9% | [15] 50.2% | [16] 96.9% | [17] 65.9% | [18] 87% | [19] 52%

COc1cc(-c2csc(NC(=O)c3cc(C(F)(F)F)cc(C(F)(F)F)c3)n2)cc(OC)c1OC
active: [1] -10.2% | [6] -10.6% | [7] 3.92% | [13] 3.36%
inactive: [2] 23.6% | [3] 32.7% | [4] 46.4% | [5] 13.8% | [8] 26.3% | [9] 41.6% | [10] 37.7% | [11] 35% | [12] 14.4% | [14] 41.1% | [15] 56.7% | [16] 35.4% | [17] 33.9% | [18] 56% | [19] 32.3%

O=[N+]([O-])c1ccc(S(=O)(=O)N2CCN(c3ccnc4cc(Cl)ccc34)CC2)c([N+](=O)[O-])c1
inactive: [1] 97.2% | [2] 83.7% | [3] 107% | [4] 96.4% | [5] 99.2% | [6] 82.1% | [7] 46.1% | [8] 99.2% | [9] 80.8% | [10] 91.4% | [11] 92.3% | [12] 18% | [13] 76.2% | [14] 85.3% | [15] 74% | [16] 86% | [17] 100% | [18] 93.5% | [19] 92.2%

CCN(Cc1ccc(CN(CC)C(=O)C(Br)Br)cc1)C(=O)C(Br)Br
inactive: [1] 43.3% | [2] 59.1% | [3] 26.3% | [4] 74.8% | [6] 60.7% | [7] 32.5% | [8] 25.2% | [9] 59.4% | [11] 14.1% | [12] 27.1% | [13] 52.6% | [14] 28.2% | [15] 67.9% | [16] 51.6% | [17] 45.9% | [18] 53.6% | [19] 24.9%
active: [5] 2.41% | [10] 3.56%

O=C1Nc2cc(Cl)ccc2/C1=C/c1ccc(N2CCOCC2)s1
inactive: [1] 109% | [2] 92.9% | [3] 101% | [4] 99.4% | [5] 112% | [6] 89.4% | [7] 101% | [8] 103% | [9] 88.5% | [10] 95.1% | [11] 110% | [12] 98.5% | [13] 96.5% | [14] 99% | [15] 93.9% | [16] 114% | [17] 86.8% | [18] 92.3% | [19] 111%

COC(=O)c1ccc(C)cc1
inactive: [1] 97.5% | [2] 106% | [3] 113% | [4] 107% | [5] 106% | [6] 100% | [7] 97.5% | [8] 103% | [9] 103% | [10] 106% | [11] 103% | [12] 102% | [13] 108% | [14] 107% | [15] 106% | [16] 97.9% | [17] 102% | [18] 103% | [19] 116%

C=C1C(=O)O[C@H]2[C@H]1CC/C(COC(=O)NCCc1ccc(Br)cc1)=C\CC[C@@]1(C)O[C@@H]21
active: [7] -52.1% | [9] -52.9% | [10] -25.3% | [11] -33.6% | [12] 5.94% | [14] -33.4% | [15] -35.3%
inactive: [1] 62.6% | [2] 13.2% | [3] 85.4% | [4] 54.6% | [5] 61.2% | [6] 33.6% | [8] 77.8% | [13] 73.7% | [16] 42.4% | [17] 86.5% | [18] 20.2% | [19] 19.9%

COc1cc(-c2csc(NC(=O)Nc3ccc(Cl)cc3Cl)n2)cc(OC)c1OC
inactive: [1] 42.7% | [2] 43.8% | [3] 30.8% | [4] 38.7% | [5] 10.3% | [6] 44% | [7] 21.4% | [8] 25.5% | [9] 33% | [10] 36.5% | [11] 46.6% | [12] 15.8% | [13] 45% | [14] 54.7% | [15] 49.9% | [16] 33.6% | [17] 19.2% | [18] 29.4% | [19] 34.9%

COC(=O)CCCCCN=Cc1c(O)c(O)c(C(C)C)c2cc(C)c(-c3c(C)cc4c(C(C)C)c(O)c(O)c(C=NCCCCCC(=O)OC)c4c3O)c(O)c12
active: [5] 8.12% | [6] -5.66% | [7] -21.8% | [12] 9.57% | [17] 9.3%
inactive: [1] 19.3% | [2] 54.9% | [3] 32% | [4] 18.8% | [8] 20.8% | [9] 28.1% | [10] 13.6% | [11] 23% | [13] 44.4% | [14] 11.9% | [15] 29.2% | [16] 25.6% | [18] 23.7% | [19] 18.6%

CN(C)C/C=C/C(=O)Nc1cc2c(Nc3cccc(Cl)c3F)ncnc2cc1OCCOC(F)F
inactive: [1] 60.9% | [2] 40.3% | [4] 39.3% | [5] 67.4% | [8] 25.2% | [9] 18.5% | [10] 56.7% | [11] 31.3% | [12] 18.1% | [13] 38.5% | [14] 17.6% | [16] 41.9% | [17] 55.2% | [18] 36.7% | [19] 67.5%
active: [3] 7.68% | [6] -29% | [7] -19.2% | [15] 6.09%

ClC1=C(Cl)C(Cl)=C(Cl)C1=Cc1ccc(Cl)cc1Cl
active: [1] -53.5% | [2] -33.9% | [5] -16.3% | [6] -81% | [7] -22.8% | [8] -38.4% | [9] -40.3% | [10] -34.1% | [11] -5.47% | [12] 0.397% | [13] -30.8% | [14] -10.8% | [15] -94.8% | [16] -43.4% | [17] -16.6% | [18] -30% | [19] -30.1%
inactive: [3] 11.3% | [4] 10.9%

O=C(Nc1ccc(I)cc1)c1cccc([N+](=O)[O-])c1O
inactive: [2] 20.5% | [3] 20.9% | [4] 23.5% | [5] 17.5% | [8] 14.5% | [9] 16.6% | [11] 32.5% | [12] 14.7% | [14] 16.8% | [15] 31.1% | [16] 24.1% | [18] 14.8% | [19] 15.7%
active: [1] -6.76% | [6] -4.99% | [7] 1.75% | [10] 7.78% | [13] -4.07% | [17] 4.77%

CCC#CC[C@H]1C/C=C2/C(=O)C=C[C@@H]2C/C=C\CCCC(=O)O1
inactive: [1] 20.4% | [3] 45.4% | [14] 16.1%
active: [2] -26.6% | [4] -3.46% | [5] -38.1% | [6] -5.7% | [7] -29% | [8] 0.732% | [9] -37.9% | [10] -22.7% | [11] 9.38% | [12] 2.38% | [13] 1.52% | [15] -65.4% | [16] 5.57% | [17] 4.47% | [18] 8.07% | [19] 2.84%

COC(=O)CCCCCCN=Cc1c(O)c(O)c(C(C)C)c2cc(C)c(-c3c(C)cc4c(C(C)C)c(O)c(O)c(C=NCCCCCCC(=O)OC)c4c3O)c(O)c12
inactive: [1] 19.5% | [2] 77.3% | [3] 45.2% | [4] 24% | [8] 29.7% | [9] 29% | [10] 15.7% | [11] 30.6% | [12] 10.5% | [13] 68.5% | [14] 11.9% | [15] 36.2% | [16] 32.8% | [18] 15.2% | [19] 27%
active: [5] 6.7% | [6] 7.71% | [7] -6.49% | [17] 7.26%

COc1ccc2c(c1)C(C)Cc1c(N(C)C)ncnc1N2C (centres undefined)
active: [7] -0.111% | [17] 9.16% | [18] 6.17%
inactive: [1] 52.7% | [2] 81.6% | [3] 53.9% | [4] 35.5% | [5] 16.1% | [6] 50.5% | [8] 50.5% | [9] 33% | [10] 15.8% | [11] 53.5% | [12] 15.1% | [13] 56.4% | [14] 54.3% | [15] 49% | [16] 46.1% | [19] 25.5%

Source: PubChem BioAssay (NCI)
